Five molecules from PubChem BioAssay (EPA / NIEHS) can be followed below.

The nature of test [1]: ATG_DR4_LXR_CIS: Attagene CIS-FACTORIAL HepG2 Assay for human Liver X Receptor (LXR), DR4 submotif (AID 2282929). The note with it: HepG2 Attagene DR4 cis-reporter, mRNA transcription; AC50: actives raise or lower the signal unless noted; outcome: actives raise or lower the signal unless noted. Summed up: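 Transiently transfected HepG2 liver cells; cis-regulated reporters; 24 h dosing. RT-PCR plus CE read-out of reporter mRNA. DMSO baseline, bidirectional curve fitting.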

Test [2] addresses Aryl hydrocarbon receptor (Homo sapiens) (UniProt P35869). Nature of the test: ATG_Ahr_CIS: Attagene CIS-FACTORIAL HepG2 Assay for human Aryl Hydrocarbon Receptor (Ahr) (AID 2282930). The note with it: HepG2 AhR cis-factorial reporter transcription; actives raise or lower the signal. In short, it runs like this: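 Reporter mRNA levels, quantified by RT-PCR and fluorescent capillary electrophoresis, reflect endogenous AhR transcriptional activity in HepG2 cells carrying transfected cis-promoter reporter constructs. Readout at 24 h post-dose; gain or loss fitted against DMSO baseline.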

The nature of test [3]: ATG_AP_1_CIS: Attagene CIS-FACTORIAL HepG2 Assay for human Activator Protein 1 (AP-1) (AID 2282931). To be noted: HepG2 Attagene cis-factorial AP-1 reporter mRNA; actives raise or lower the signal. In short, it runs like this:
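We transfected HepG2 cells transiently with a set of cis-regulated reporter transcription units, dosed them for 24 h, and quantified reporter mRNA via RT-PCR and capillary electrophoresis, scoring gain or loss of signal relative to DMSO.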

Test [4] is described as follows: ATG_AP_2_CIS: Attagene CIS-FACTORIAL HepG2 Assay for human Activator Protein 2 (AP-2) (AID 2282932). To be noted: HepG2 AP-2 cis-reporter, Attagene transcription factor profiling; AC50: actives raise or lower the signal unless noted; outcome: actives raise or lower the signal unless noted. Summed up:
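HepG2, transient MRTU transfection, cis-regulated reporters; 24 h compound exposure; RNA isolated, RT-PCR, 6-FAM labelling, HpaI digest, CE fluorescence. DMSO = negative control/baseline, bidirectional fit.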

Test [5] in a line: ATG_BRE_CIS: Attagene CIS-FACTORIAL HepG2 Assay for human Bone Morphogenetic Protein (BMP) Response Element (BRE) (AID 2282933). The note with it: HepG2 BMP response element reporter, Attagene transcription factor profiling; actives raise or lower the signal. In short, it runs like this:
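Transient MRTU transfection of human HepG2 liver cells; 24 h compound treatment; total RNA isolated, reverse-transcribed, PCR-amplified, 6-FAM labelled, HpaI-cut, capillary electrophoresis. DMSO = negative control/baseline, bidirectional fit.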

In test [6] the target is Transcription factor E2F1 (Homo sapiens) (UniProt Q01094). Nature of the test: ATG_E2F_CIS: Attagene CIS-FACTORIAL HepG2 Assay for human E2F Transcription Factor 1 (AID 2282935). The note with it: HepG2 Attagene cis-reporter, E2F reporter RNA transcripts; actives raise or lower the signal. Summed up:
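Cis-element reporter mRNA induction in transiently transfected HepG2, 24 h exposure. Activity fitted in both directions relative to DMSO negative control.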

Test [7] is described as follows: ATG_E_Box_CIS: Attagene CIS-FACTORIAL HepG2 Assay for human Enhancer Box (E-box) (AID 2282936). The note with it: HepG2 E-box cis-reporter transcription, actives raise or lower the signal. Summed up: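 Cells: HepG2 (human liver), transient MRTU transfection. Exposure 24 h. RNA → oligo(dT) RT → PCR → 6-FAM label → HpaI → CE. Activity fitted both directions relative to DMSO.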

A short description of test [8]: ATG_M_61_CIS: Attagene CIS-FACTORIAL HepG2 Assay for M61 Transcription Factor (Internal Marker) (AID 2282937). The note with it: HepG2 Attagene CIS-FACTORIAL M61 internal marker reporter; actives raise or lower the signal. Summed up:
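Multiplexed reporter mRNA assay, HepG2 human hepatoma cells, 24 h treatment. Signal: FAM-labelled, HpaI-digested RT-PCR fragments by CE. Fit: bidirectional, baseline DMSO.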

The nature of test [9]: ATG_EGR_CIS: Attagene CIS-FACTORIAL HepG2 Assay for human Early Growth Response 1 (EGR1) (AID 2282938). The note with it: HepG2 Attagene CIS-FACTORIAL EGR reporter mRNA; actives raise or lower the signal. In short, it runs like this: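 Multiplexed cis-reporter system in human hepatoma HepG2 cells, transiently transfected. Cells are dosed for 24 h; reporter transcripts are amplified, fluorescently tagged and sized by capillary electrophoresis, with DMSO as negative control.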

Test [10] is described as follows: ATG_M_19_CIS: Attagene CIS-FACTORIAL HepG2 Assay for M19 Transcription Factor (Internal Marker) (AID 2282939). The note with it: HepG2 Attagene CIS-FACTORIAL M19 internal marker reporter; actives raise or lower the signal. In short, it runs like this: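 Transfect HepG2 with MRTU reporter library → dose chemical, 24 h → isolate total RNA, reverse-transcribe with oligo(dT) → PCR, 6-FAM label, HpaI cut (2 h, 37 C) → capillary electrophoresis. Bidirectional fit vs DMSO.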

Test [11] is described as follows: ATG_ERE_CIS: Attagene CIS-FACTORIAL HepG2 Assay for Estrogen Response Element (ERE) (AID 2282940). The note with it: HepG2 ERE cis-reporter, Attagene RNA transcript; actives raise or lower the signal. In short, it runs like this: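 Transient MRTU transfection of human HepG2; cis-element promoters; 24 h dosing; total RNA → RT (oligo dT) → PCR → 6-FAM primer extension → HpaI digest → CE fluorescence. Bidirectional fit, DMSO baseline.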

Test [12] can be described thus: ATG_Ets_CIS: Attagene CIS-FACTORIAL HepG2 Assay for human Erythroblast Transformation Specific (ETS) (AID 2282941). The note with it: HepG2 ETS cis-reporter transcription; AC50: actives raise or lower the signal unless noted; outcome: actives raise or lower the signal unless noted. Summed up: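 After transient cis-reporter transfection, HepG2 cells receive test chemical for 24 h. Reporter mRNA levels, measured by RT-PCR and capillary electrophoresis fluorescence, are analysed bidirectionally relative to the DMSO baseline.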

The nature of test [13]: ATG_FoxO_CIS: Attagene CIS-FACTORIAL HepG2 Assay for human Forkhead box O (FoxO) (AID 2282943). To be noted: HepG2 Attagene cis-reporter, FoxO element, mRNA; actives raise or lower the signal. In short, it runs like this:
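Endogenous transcription factor activity read from multiplexed cis-promoter reporter transcripts in transiently transfected HepG2, 24 h after dosing. Reporter RNA measured via RT-PCR plus capillary electrophoresis of FAM-labeled products; gain or loss relative to DMSO.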

The nature of test [14]: ATG_GATA_CIS: Attagene CIS-FACTORIAL HepG2 Assay for human GATA Binding Protein (AID 2282944). The note with it: HepG2 GATA cis-element reporter, Attagene multiplex mRNA; actives raise or lower the signal. Summed up: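 Transient MRTU transfection, HepG2, 24 h compound exposure. Total RNA → oligo(dT) RT → PCR → 6-FAM primer extension → HpaI cut → CE. Bidirectional fit vs DMSO.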

A short description of test [15]: ATG_GLI_CIS: Attagene CIS-FACTORIAL HepG2 Assay for human Zinc Finger Protein GLI1 (AID 2282945). To be noted: HepG2, Attagene cis-factorial reporter mRNA, GLI element; actives raise or lower the signal. In short, it runs like this:
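Bidirectional curve fits relative to DMSO, using reporter mRNA levels from RT-PCR plus capillary electrophoresis. Cells were HepG2 transiently carrying cis-regulated reporter constructs, harvested 24 h after dosing.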

For test [16], the target named is Bile acid receptor (Homo sapiens) (UniProt Q96RI1). The test is described as follows: ATG_IR1_CIS: Attagene CIS-FACTORIAL HepG2 Assay for human Nuclear Receptor Subfamily 1 Group H Member 4 (NR1H4), IR1 submotif (AID 2282946). To be noted: IR1 reporter transcription, actives raise or lower the signal. Summed up:
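Cells (human HepG2) carry transiently transfected cis-promoter reporter transcription units. Compounds are incubated 24 h, total RNA is reverse-transcribed and amplified, and labelled fragments are resolved by capillary electrophoresis. Curves use DMSO as baseline.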

Test [17] in a line: ATG_ISRE_CIS: Attagene CIS-FACTORIAL HepG2 Assay for human Interferon Regulatory Factor 1 (IRF1) binding to an Interferon-Stimulated Response Element (ISRE) (AID 2282948). The note with it: HepG2 ISRE cis-reporter (Attagene), mRNA transcription readout; actives raise or lower the signal. Summed up:
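Quantitation relies on labelled RT-PCR fragments separated by capillary electrophoresis. Human HepG2 cells bearing cis-promoter reporter constructs were treated 24 h; DMSO served as baseline for bidirectional fitting.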

In test [18] the target is Hepatocyte nuclear factor 3-beta (Homo sapiens) (UniProt Q9Y261). The test is described as follows: ATG_FoxA2_CIS: Attagene CIS-FACTORIAL HepG2 Assay for human Forkhead box A2 (FOXA2) (AID 2282942). The note with it: HepG2 cis-reporter transcription factor activity, 24 h; actives raise or lower the signal. Summed up:
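Multiplexed cis-element reporter assay in transiently transfected HepG2. Twenty-four hours post-dosing, RNA was reverse-transcribed, amplified, FAM-labelled, HpaI-digested and separated by CE. Activity gain or loss relative to DMSO.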

The nature of test [19]: ATG_GRE_CIS: Attagene CIS-FACTORIAL HepG2 Assay for human Glucocorticoid Response Elements (GRE) (AID 2282947). To be noted: HepG2 GRE cis-reporter, Attagene multiplex mRNA; AC50: actives raise or lower the signal unless noted; outcome: actives raise or lower the signal unless noted. In short, it runs like this: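 Transient MRTU transfection of human HepG2 liver cells; cis-regulated reporters report endogenous factors. 24 h dosing → RNA isolation → RT-PCR → 6-FAM primer extension → HpaI cut → CE fragment analysis. Bidirectional fit, DMSO negative control.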

In test [20] the target is Retinoic acid receptor alpha (Homo sapiens) (UniProt P10276). The test is described as follows: ATG_DR5_RAR_CIS: Attagene CIS-FACTORIAL HepG2 Assay for human Retinoic Acid Receptor Alpha (RARE), DR5 submotif (AID 2282934). To be noted: HepG2 Attagene cis-factorial RARE DR5 reporter, mRNA; actives raise or lower the signal. In short, it runs like this:
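Reporter transcripts from a DR5-regulated unit, measured via RT-PCR plus capillary electrophoresis, reflect endogenous RAR activity in transiently transfected human HepG2 liver cells. Exposure lasted 24 h; gain or loss of signal scored against DMSO.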

The source made the active and inactive calls. How the source made its calls: active means hit-call score of the fitted dose curve at least 0.9, where 1 is the maximum; inactive means score below 0.9.

Chain of Aryl hydrocarbon receptor (Homo sapiens) (P35869 whole entry, looked up): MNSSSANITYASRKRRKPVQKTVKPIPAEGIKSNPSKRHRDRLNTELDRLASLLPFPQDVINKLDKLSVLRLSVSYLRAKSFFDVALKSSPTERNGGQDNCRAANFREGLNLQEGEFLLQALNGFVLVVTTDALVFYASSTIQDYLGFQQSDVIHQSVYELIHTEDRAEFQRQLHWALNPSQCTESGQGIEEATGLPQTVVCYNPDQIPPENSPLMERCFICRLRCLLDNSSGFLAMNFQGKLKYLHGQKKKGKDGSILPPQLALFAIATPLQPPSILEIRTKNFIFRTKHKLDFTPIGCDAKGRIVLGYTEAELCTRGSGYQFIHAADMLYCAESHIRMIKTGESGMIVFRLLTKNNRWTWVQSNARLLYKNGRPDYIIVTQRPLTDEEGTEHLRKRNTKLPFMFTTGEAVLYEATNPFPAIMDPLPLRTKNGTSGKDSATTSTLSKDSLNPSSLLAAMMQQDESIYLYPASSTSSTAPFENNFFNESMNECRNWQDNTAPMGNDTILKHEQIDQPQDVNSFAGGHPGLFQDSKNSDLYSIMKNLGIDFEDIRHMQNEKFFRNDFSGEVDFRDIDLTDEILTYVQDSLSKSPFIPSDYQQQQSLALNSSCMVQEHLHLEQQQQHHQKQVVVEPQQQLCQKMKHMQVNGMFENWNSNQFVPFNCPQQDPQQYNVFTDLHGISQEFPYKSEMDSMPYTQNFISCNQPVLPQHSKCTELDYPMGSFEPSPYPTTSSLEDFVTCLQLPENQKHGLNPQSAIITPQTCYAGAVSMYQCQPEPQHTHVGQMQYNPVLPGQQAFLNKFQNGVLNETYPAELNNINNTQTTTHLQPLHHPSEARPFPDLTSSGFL
Chain of Transcription factor E2F1 (Homo sapiens) (Q01094 whole entry, looked up): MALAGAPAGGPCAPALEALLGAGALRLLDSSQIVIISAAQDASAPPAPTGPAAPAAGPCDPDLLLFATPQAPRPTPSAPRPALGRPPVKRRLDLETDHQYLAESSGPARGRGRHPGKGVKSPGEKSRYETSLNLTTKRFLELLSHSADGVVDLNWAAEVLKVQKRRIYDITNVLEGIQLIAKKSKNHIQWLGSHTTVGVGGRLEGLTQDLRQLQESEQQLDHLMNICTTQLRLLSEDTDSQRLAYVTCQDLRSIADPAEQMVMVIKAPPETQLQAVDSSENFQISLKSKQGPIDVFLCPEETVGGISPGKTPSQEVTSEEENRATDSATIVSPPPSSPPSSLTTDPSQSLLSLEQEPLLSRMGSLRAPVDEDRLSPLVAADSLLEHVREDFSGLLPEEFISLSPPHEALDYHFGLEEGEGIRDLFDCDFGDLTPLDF
Chain of Hepatocyte nuclear factor 3-beta (Homo sapiens) (Q9Y261 whole entry, looked up): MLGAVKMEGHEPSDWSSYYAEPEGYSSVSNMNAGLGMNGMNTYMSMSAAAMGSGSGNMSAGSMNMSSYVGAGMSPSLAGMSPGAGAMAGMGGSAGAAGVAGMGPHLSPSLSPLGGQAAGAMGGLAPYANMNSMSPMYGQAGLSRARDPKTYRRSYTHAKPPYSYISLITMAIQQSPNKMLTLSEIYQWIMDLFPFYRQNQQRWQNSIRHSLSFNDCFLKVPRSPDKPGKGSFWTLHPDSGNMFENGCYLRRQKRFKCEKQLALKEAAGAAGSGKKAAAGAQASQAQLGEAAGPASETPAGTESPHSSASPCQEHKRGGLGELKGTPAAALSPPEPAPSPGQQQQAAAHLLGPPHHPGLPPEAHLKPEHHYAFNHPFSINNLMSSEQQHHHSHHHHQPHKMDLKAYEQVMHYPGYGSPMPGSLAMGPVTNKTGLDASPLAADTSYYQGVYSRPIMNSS
Chain of Bile acid receptor (Homo sapiens) (Q96RI1 whole entry, looked up, the tested form may be a part): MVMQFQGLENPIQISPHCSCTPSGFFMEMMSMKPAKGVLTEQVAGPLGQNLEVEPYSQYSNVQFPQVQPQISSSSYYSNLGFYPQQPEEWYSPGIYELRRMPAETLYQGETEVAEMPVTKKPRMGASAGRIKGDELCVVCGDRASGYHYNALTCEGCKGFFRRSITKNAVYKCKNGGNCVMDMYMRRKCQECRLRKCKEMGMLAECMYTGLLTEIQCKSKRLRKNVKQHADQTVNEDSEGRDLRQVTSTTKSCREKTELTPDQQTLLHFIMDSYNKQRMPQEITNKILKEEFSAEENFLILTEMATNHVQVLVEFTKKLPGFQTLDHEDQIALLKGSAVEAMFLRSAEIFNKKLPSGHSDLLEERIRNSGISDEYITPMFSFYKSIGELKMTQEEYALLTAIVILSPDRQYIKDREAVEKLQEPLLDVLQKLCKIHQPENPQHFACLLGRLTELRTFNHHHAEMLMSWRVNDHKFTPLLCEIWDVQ
Chain of Retinoic acid receptor alpha (Homo sapiens) (P10276 whole entry, looked up): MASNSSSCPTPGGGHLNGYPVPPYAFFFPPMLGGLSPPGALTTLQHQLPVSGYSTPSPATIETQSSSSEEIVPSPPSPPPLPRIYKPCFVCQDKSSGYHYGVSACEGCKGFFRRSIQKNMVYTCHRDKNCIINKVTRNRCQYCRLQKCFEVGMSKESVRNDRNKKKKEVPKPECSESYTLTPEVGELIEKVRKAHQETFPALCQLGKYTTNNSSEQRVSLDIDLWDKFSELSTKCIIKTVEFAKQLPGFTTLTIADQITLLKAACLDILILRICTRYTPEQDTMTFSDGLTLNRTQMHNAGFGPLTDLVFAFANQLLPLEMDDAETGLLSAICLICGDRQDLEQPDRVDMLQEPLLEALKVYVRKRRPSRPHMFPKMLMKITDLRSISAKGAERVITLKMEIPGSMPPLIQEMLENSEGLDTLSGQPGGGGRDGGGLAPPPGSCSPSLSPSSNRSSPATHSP

On to `CCCCCc1ccc(O)cc1`, for which the half-maximal activity concentration (AC50) in test [1] is 33 µM (active); in test [2], 15 µM (active); in [11], 2.4 µM (active). For the same molecule, the result in test [3], in test [4], in test [5], in test [6], in test [7] and in [8] was inactive. For the same molecule, the molecule was classed as inactive in [9], in test [10], in [12], in [13], in test [14] and in test [15]. Moreover, the outcome in test [16] and in test [17] was inactive.

For `CC(C)[C@@H]1CC[C@@H](C)C[C@H]1O`, the result in test [1], in [2], in [3], in test [4], in [5] and in test [6] was inactive. For the same molecule, the outcome in test [7], in [8], in [9], in [12], in test [18] and in [13] was inactive. Also, the molecule was called inactive in test [14], in test [15], in test [16] and in test [17].

`Clc1ccc(Nc2nnc(Cc3ccncc3)c3ccccc23)cc1`: the result in [1], in [2], in [4], in test [5], in test [6] and in [7] was inactive. For the same molecule, the molecule was called inactive in [8], in test [10], in test [11], in test [12], in [13] and in [14]. Besides, the outcome in [15], in [16], in test [19] and in test [17] was inactive. The figures for the AC50 in test [3] and in test [9] were 42 µM (active) and 16 µM (active), respectively.

On to `CN(Cc1cnc2nc(N)nc(N)c2n1)c1ccc(C(=O)N[C@@H](CCC(=O)O)C(=O)O)cc1`, for which the call in test [1], in test [3], in test [4], in test [5], in [20] and in test [6] was inactive. Moreover, the result in [7], in [8], in [9], in test [10], in test [11] and in [12] was inactive. Further, the molecule was called inactive in test [18], in test [13], in test [14], in test [15] and in test [17].

In the case of `NCCN`, the molecule was classed as inactive in test [1], in test [2], in [3], in test [4], in [5] and in [6]. Besides, the result in test [7], in [8], in test [9], in test [10], in test [11] and in test [12] was inactive. The result in test [13], in test [14], in test [15] and in test [17] was inactive.
